# Experimental data reported in ChEMBL document CHEMBL3988442, “University of Dundee, Small-Polar-MMV Screening Library” (2021).
# Hit rate of the full screen: of about 69,000 compounds, about 950 (1.4%) showed an effect of 50% or more. The sample as a whole holds a higher share of strong results than the screen did.
# Test system: Mycobacterium tuberculosis
# Assay: Cornell M. t heat shock assay; also: in the data most compounds retested in dose-response had high values
# Format: functional, organism-based
# Parameters: dose or concentration left out as unconfirmed
row,SMILES,Percent Effect
1,COCC(=O)N1CCC2(CC1)CNc1ccc(F)cc12.O=C(O)C(F)(F)F,-6.982%
2,O=C(O)C(F)(F)F.O=C1CC[C@H]2[C@H](CCN2c2ncccn2)N1c1ccccc1,21.09%
3,Cl.Cl.Clc1cccc(C[C@@H]2NCCC[C@@H]2Nc2cccc(Cl)c2)c1,105.7%
4,Cc1ccc(CN2CCn3cc(CN4CCN(C)CC4)nc3C2)cc1.O=C(O)C(F)(F)F.O=C(O)C(F)(F)F.O=C(O)C(F)(F)F,-4.711%
5,O=C(O)C(F)(F)F.O=C1CC[C@H]2[C@H](CCN2C(=O)C2CCCO2)N1Cc1cccnc1 (some centres not stated),1.298%
6,CCc1cc(N2CCC(NC(=O)CCC3CCCO3)CC2)ncn1 (configuration not stated),-18.51%
7,COCCN1CCC2(CCCN(c3ncccn3)C2)C1.O=C(O)C(F)(F)F (configuration not stated),-80.98%
8,O=C(CCc1ccccc1)NCC1CCN(Cc2ccsc2)CC1,-20.67%
9,CCC(C)NS(=O)(=O)Cc1cccc(NC(=O)C2=CCCC2)c1 (configuration not stated),26.24%
10,Cc1cccnc1C(Cc1ccsc1)NCc1cnc(N(C)C)nc1 (configuration not stated),69.2%
11,Cc1ccc(N2CC[C@H]3O[C@H](C(=O)N4CCCCO4)CC[C@H]32)nn1.O=C(O)C(F)(F)F,36.81%
12,Cc1cccc2c1OCCC2NCc1c(C)nn(C)c1N(C)C (configuration not stated),-4.09%
13,COCCCNC(=O)CN(C)C(=O)c1cc(Cl)ccc1O,100.8%
14,COCCC(=O)N1CC2(CCN(Cc3ccccc3Cl)CC2)C1.O=C(O)C(F)(F)F,12.96%
15,NC(=O)N1CCC2(CC1)CN(Cc1cccnc1)C(=O)CO2.O=C(O)C(F)(F)F,-31.58%
16,Cn1cc(CN2CCC3(CCCN3Cc3cccnc3)CC2)cn1.O=C(O)C(F)(F)F.O=C(O)C(F)(F)F.O=C(O)C(F)(F)F,-39.86%
17,Nc1ncc(-c2ccc(NC(=O)[C@@H]3CCCCN3)cc2)cn1,-9.095%
18,Cn1nc(CN2CCCCC2)c2c1CN(C(=O)c1cccc(C#N)c1)C2.O=C(O)C(F)(F)F,-14.41%
19,CCS(=O)(=O)N1CC[C@H]2CO[C@H](CN(C)C)[C@H]2C1.O=C(O)C(F)(F)F,-39.84%
20,Cc1cccn2cc(CN3CCCC(O)C3)nc12 (configuration not stated),-6.265%
21,Cc1cnccc1CN1CC[C@H](Oc2cccc(F)c2)[C@@](C)(O)C1,101.8%
22,Cc1cnn(CC2CN(CCS(=O)(=O)C(F)(F)F)CCO2)c1 (configuration not stated),85.56%
23,CC(=O)c1cc(CN2C[C@H]3CC[C@@H]2CN(S(C)(=O)=O)C3)cs1,74.41%
24,FC(F)(F)c1ccc2nc([C@H]3CCN(C4CCC4)C3)[nH]c2c1,17.31%
25,Fc1ccc(CN2C[C@@H](OCc3ccccn3)[C@H]3COC[C@H]32)cc1.O=C(O)C(F)(F)F.O=C(O)C(F)(F)F,25.12%
26,CS(=O)(=O)N[C@@H]1CCO[C@]2(CCN(C(=O)c3cnccn3)C2)C1,9.518%
27,CCCn1ncc(-c2ccnc(NC3CC(C)(C)NC(C)(C)C3)n2)c1C,-32.44%
